The supplement of paper PMC12350171
Counter-ions that a name gives are not always drawn. Values without a mark were called inactive.

Columns and labels:
Settings in all cases: 20 µM
[1] = system: Salmonella enterica typhimurium; test: growth AUC normalised to DMSO control (fraction of control); higher = less growth inhibition, active = hit call of the paper
Procedure, shortened: (§1)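 After two anaerobic passages, pathogens were added at a starting OD578 of 0.01 to pre-reduced mGAM plates holding compound at 20 μM with 1% DMSO; hemin and NAD were supplemented for Haemophilus parainfluenzae. Sealed with breathable membranes, plates were read at OD578 hourly for 24 h, in three biological replicates. The trapezoidal rule, applied up to the exponential-to-stationary transition, gave the growth-curve AUC, which was normalised to DMSO controls on the same plate.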

Shigella flexneri = test: as above
Procedure, shortened: as §1

Vibrio cholerae = test: as above
Procedure, shortened: as §1

[2] = system: Yersinia pseudotuberculosis; test: as above
Procedure, shortened: as §1

P. vulgatus RND KO = test: growth AUC normalised to DMSO control (median) (fraction of control); higher = less growth inhibition, active = hit call of the paper
Procedure, shortened: (§2)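 After two overnight anaerobic passages, strains were inoculated at OD578 0.01 into mGAM in 96-well plates containing approved-drug library compounds at 20 μM and 1% DMSO. Growth was followed by reading OD578 hourly for 24 h within an anaerobic incubator. Area under the curve, taken by the trapezoidal rule up to the start of stationary phase, was normalised to same-plate vehicle wells, and the median of three biological replicates is listed.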

P. vulgatus WT = test: as above
Procedure, shortened: as §2

[3] = system: S. enterica typhimurium WT; test: as above
Procedure, shortened: as §2

[4] = system: S. enterica typhimurium tolC KO; test: as above
Procedure, shortened: as §2
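Wherever growth AUC normalised to DMSO control (median) is given: active when median AUC fell below 0.1.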

Row | SMILES | growth AUC normalised to DMSO control [1] | growth AUC normalised to DMSO control (Shigella flexneri) | growth AUC normalised to DMSO control (Vibrio cholerae) | growth AUC normalised to DMSO control [2] | growth AUC normalised to DMSO control (P. vulgatus RND KO) | growth AUC normalised to DMSO control (P. vulgatus WT) | growth AUC normalised to DMSO control [3] | growth AUC normalised to DMSO control [4]
1 | CC(=O)CC(c1ccc([N+](=O)[O-])cc1)c1c(O)c2ccccc2oc1=O (stereo not drawn) [Acenocoumarol] | 0.985 | 1.01 | 0.938 | 0.991 | 1.07 | 1.06 | 0.999 | 0.999
2 | COCC(=O)Nc1c(I)c(C(=O)NCC(O)CO)c(I)c(C(=O)N(C)CC(O)CO)c1I (stereo not drawn) [Iopromide] | 1 | 1.03 | 1.06 | 1.02 | 1.05 | 1.05 | 1.02 | 1.01
3 | O=C(O)Cc1ccc(-c2ccccc2)cc1 [Felbinac] | 1.03 | 0.977 | 0.996 | 0.994 | 1 | 1.01 | 1.01 | 0.988
4 | C=CC(N)CCC(=O)O (stereo not drawn) [Vigabatrin hydrochloride] | 1.02 | 1.02 | 1.01 | 0.997 | 1.01 | 1.06 | 1.03 | 0.992
5 | CCn1cc(C(=O)O)c(=O)c2cc(F)c(N3CCN(C)CC3)cc21 [Pefloxacin] | 0.00601 (active) | 0.0383 (active) | 0.0435 (active) | 0.0255 (active) | 1.01 | 0.799 | 0.00724 (active) | 0.00757 (active)
6 | COc1ccccc1OCC(O)CO (stereo not drawn) [Guaifenesin] | 0.998 | 1.02 | 1.01 | 0.992 | 0.984 | 0.987 | 0.995 | 0.99
7 | CN1CCC(=C2c3ccccc3Sc3ccccc32)CC1 [Pimethixene maleate] | 0.988 | 0.948 | 0.853 | 1.02 | 0.812 | 0.776 | 1 | 0.956
8 | COc1c(N2CCNC(C)C2)c(F)cc2c(=O)c(C(=O)O)cn(C3CC3)c12 (stereo not drawn) [Gatifloxacin] | 0.0102 (active) | 0.0167 (active) | 0.0355 (active) | 0.0287 (active) | 0.0163 (active) | 0.0109 (active) | 0.0104 (active) | 0.0044 (active)
9 | CCN1CCCC(OC(=O)C(c2ccccc2)c2ccccc2)C1 (stereo not drawn) [Piperidolate hydrochloride] | 1.01 | 1.02 | 1.03 | 0.967 | 1.03 | 1.04 | 0.998 | 0.976
10 | Fc1ccc(C(c2ccc(F)cc2)N2CCN(C/C=C/c3ccccc3)CC2)cc1 [Flunarizine dihydrochloride] | 1.04 | 1.04 | 1.01 | 1.02 | 1.01 | 1.03 | 1.02 | 0.987
11 | N=C(N)NC(=O)c1nc(Cl)c(N)nc1N [Amiloride hydrochloride dihydrate] | 1.01 | 1.01 | 1.04 | 1.02 | 1.03 | 1.04 | 0.982 | 0.996
12 | CN(C)c1nc(N(C)C)nc(N(C)C)n1 [Altretamine] | 1.01 | 1.06 | 1.05 | 1.02 | 1.01 | 0.998 | 1 | 0.99
13 | CN(C)CC/C=C1\c2ccccc2CSc2ccccc21 [Dosulepin hydrochloride] | 0.992 | 0.995 | 0.952 | 0.998 | 1.03 | 1.02 | 0.996 | 0.942
14 | CC[N+](C)(CC)CCC[n+]1c(-c2ccccc2)c2cc(N)ccc2c2ccc(N)cc21 [Propidium iodide] | 0.998 | 1.06 | 1.08 | 1.01 | 1.05 | 1.06 | 1.01 | 1
15 | CCN(CC)C(=O)N1CCN(C)CC1 [Diethylcarbamazine citrate] | 0.959 | 0.973 | 0.983 | 0.998 | 0.995 | 0.978 | 0.999 | 0.995
16 | O=c1[nH]c(=O)n([C@H]2C[C@H](O)[C@@H](CO)O2)cc1F [Floxuridine] | 0.713 (active) | 0.729 (active) | 0.695 (active) | 0.44 (active) | 0.0504 (active) | 0.0573 (active) | 0.815 | 0.791

Row | SMILES | growth AUC normalised to DMSO control [1] | growth AUC normalised to DMSO control (Shigella flexneri) | growth AUC normalised to DMSO control (Vibrio cholerae) | growth AUC normalised to DMSO control [2] | growth AUC normalised to DMSO control (P. vulgatus RND KO) | growth AUC normalised to DMSO control (P. vulgatus WT) | growth AUC normalised to DMSO control [3] | growth AUC normalised to DMSO control [4]
17 | CN1[C@@H]2CC[C@H]1C[C@@H](OC(c1ccccc1)c1ccccc1)C2 [Benztropine mesylate] | 1 | 1.01 | 1 | 1.01 | 0.944 | 0.904 | 0.998 | 0.195
18 | O=C(O)CN(CCN(CC(=O)O)CC(=O)O)CCN(CC(=O)O)CC(=O)O [Pentetic acid] | 1 | 1.01 | 1.03 | 1.07 | 1.05 | 1.08 | 1.02 | 0.998
19 | Oc1c(Cl)cc(Cl)c2cccnc12 [Chloroxine] | 0.922 (active) | 0.884 (active) | 0.0387 (active) | 0.652 (active) | 0.32 | 0.0729 (active) | 0.969 | 0.568
20 | CCCc1nn(C)c2c(=O)[nH]c(-c3cc(S(=O)(=O)N4CCN(C)CC4)ccc3OCC)nc12 [Sildenafil] | 1.02 | 1.07 | 1.06 | 1.03 | 1.02 | 1.02 | 1.02 | 1
21 | CC(C)(C)NCC(O)c1cc(O)cc(O)c1 (stereo not drawn) [Terbutaline hemisulfate] | 1.02 | 1.03 | 1.07 | 1 | 1.06 | 1.06 | 1.01 | 1.01
22 | CC(C)Cn1cnc2c(N)nc3ccccc3c21 [Imiquimod] | 1.02 | 1.05 | 1.06 | 1.01 | 0.986 | 0.951 | 0.997 | 0.994
23 | N[C@@H]1CONC1=O [D-cycloserine] | 1.03 | 1.01 | 1.02 | 1.01 | 0.972 | 0.962 | 0.994 | 1
24 | CC[C@H](C)C(=O)O[C@H]1C[C@H](O)C=C2C=C[C@H](C)[C@H](CC[C@@H](O)C[C@@H](O)CC(=O)O)[C@H]21 [Pravastatin] | 1.04 | 1.08 | 1.09 | 1.02 | 1.05 | 1.06 | 1.02 | 1.01
25 | CC(NCCC(c1ccccc1)c1ccccc1)c1ccccc1 (stereo not drawn) [Fendiline hydrochloride] | 1.01 | 1.02 | 0.86 | 0.996 | 0.978 | 0.977 | 1 | 0.95
26 | Nc1ncn(C2OC(CO)C(O)C2O)c(=O)n1 (stereo not drawn) [Azacytidine-5] | 1.02 | 1.04 | 1.02 | 1.04 | 0.999 | 0.996 | 0.977 | 0.963
27 | CC(C)(Sc1cc(C(C)(C)C)c(O)c(C(C)(C)C)c1)Sc1cc(C(C)(C)C)c(O)c(C(C)(C)C)c1 [Probucol] | 0.996 | 1.02 | 0.998 | 0.985 | 1 | 0.997 | 1.01 | 1
28 | CCn1cc(C(=O)O)c(=O)c2ccc(C)nc21 [Nalidixic acid sodium salt] | 0.594 (active) | 0.111 (active) | 0.035 (active) | 0.052 (active) | 0.985 | 0.969 | 0.105 | 0.0195 (active)
29 | NCCc1ccc(O)c(O)c1 [Dopamine hydrochloride] | 1.02 | 1.05 | 0.989 | 1.01 | 1.03 | 1.02 | 1 | 0.99
30 | CNCCCC1c2ccccc2C=Cc2ccccc21 [Protriptyline hydrochloride] | 0.973 | 1 | 0.997 | 1 | 0.913 | 0.882 | 0.996 | 0.951
31 | C[C@]12C=CC(=O)C=C1CC[C@@H]1[C@@H]2C(=O)C[C@@]2(C)[C@H]1CC[C@]2(O)C(=O)CO [Prednisone] | 1.01 | 0.994 | 1 | 1.01 | 1.02 | 1.02 | 0.994 | 0.999
